# TbPYK inhibitor: qHTS of Trypanosoma Brucei Inhibitors; pyruvate kinase (Trypanosoma brucei), Q57TT1; TbPYK enzyme, Kinase-Glo Plus ATP luminescence, 45 min; Potency, µM (highest dose often 76.8 µM), inactives show top-dose activity, negative = inhibition, actives largely listed as inhibitors; hit rate 0.12% among 410,000; AID 624173, 2012; also: % is scaled to controls: 0 for no effect and ±100 for the full control effect; nearly all actives have a fitted effect of over 50% in size
#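 Screened from lowest to highest concentration, compounds were pinned into TbPYK/substrate mixtures, and ADP (130 uM final) was added. Plates sat at room temperature for 45 min prior to Kinase-Glo Plus detection by luminescence.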
# Sm TGR block: qHTS Assay for the Inhibitors of Schistosoma Mansoni Peroxiredoxins; Potency, µM (series often up to 114 µM), without a hit: at the top dose activity change, negative = inhibition, actives largely listed as inhibitors; purified TGR, DTNB reduction, TNB absorbance 405 nm; hit rate 3% among 360,000; Schistosoma mansoni thioredoxin glutathione reductase (TGR), Q962Y6; also: % is scaled to controls: 0 for no effect and ±100 for the full control effect; nearly all actives have a fitted effect of over 60% in size
#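 TGR 20 nM + NADPH 100 uM (dispensed conc.), cpd preinc 15 min RT; start with NADPH (500 uM addition) then DTNB (15 mM addition). Kinetic TNB absorbance, 405 nm filter. Four-parameter Hill fit across titration.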
# FBPA Giardia inh: qHTS Assay for Inhibitors of Fructose-1,6-bisphosphate Aldolase from Giardia Lamblia. purified Giardia FBPA. Potency, µM (top dose mostly 59.6 µM), for inactives: at the highest dose activity, negative = inhibition, most hits filed as inhibitors. hit rate 0.71% among 290,000; also: % is scaled to controls: 0 for no effect and ±100 for the full control effect; nearly all actives have a fitted effect of over 55% in size
#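 40 nM FBPA preincubated 10 min at RT with compound (up to 57.5 uM final), then substrate plus GAPDH/TPI/NAD/arsenate coupling and diaphorase/resazurin added. Fluorescence read after 20 min at RT, 525/598 nm.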
# NS1 function inh: qHTS Assay for Inhibitors of Influenza NS1 Protein Function | AID 2326, 2010 | Potency, µM (doses to about 46.1 µM), for the others: at the highest dose activity, positive = more growth | hit rate 0.4% among 270,000; calls by dose curve; also: actives are rising curves; nearly all actives have a fitted effect of over 50% in size
#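 A cell-based growth assay was used: compounds that relieve NS1-induced slow growth of budding yeast raise OD600. Assay medium was yeast nitrogen base with ammonium sulphate and -URA supplement, pH 6.0, with 2% galactose.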
# LmPK inhibitor: qHTS Assay for Inhibitors of Leishmania Mexicana Pyruvate Kinase (LmPK). hit rate 0.37% among 290,000. purified LmPK, Kinase-Glo ATP luminescence, 1 h. Potency, µM (series often up to 57.5 µM), without a hit: top-dose activity change, negative = inhibition, usual class: inhibitors. AID 1721, 2009; also: % is scaled to controls: 0 for no effect and ±100 for the full control effect
# Target sequence (Q27686 whole entry, looked up): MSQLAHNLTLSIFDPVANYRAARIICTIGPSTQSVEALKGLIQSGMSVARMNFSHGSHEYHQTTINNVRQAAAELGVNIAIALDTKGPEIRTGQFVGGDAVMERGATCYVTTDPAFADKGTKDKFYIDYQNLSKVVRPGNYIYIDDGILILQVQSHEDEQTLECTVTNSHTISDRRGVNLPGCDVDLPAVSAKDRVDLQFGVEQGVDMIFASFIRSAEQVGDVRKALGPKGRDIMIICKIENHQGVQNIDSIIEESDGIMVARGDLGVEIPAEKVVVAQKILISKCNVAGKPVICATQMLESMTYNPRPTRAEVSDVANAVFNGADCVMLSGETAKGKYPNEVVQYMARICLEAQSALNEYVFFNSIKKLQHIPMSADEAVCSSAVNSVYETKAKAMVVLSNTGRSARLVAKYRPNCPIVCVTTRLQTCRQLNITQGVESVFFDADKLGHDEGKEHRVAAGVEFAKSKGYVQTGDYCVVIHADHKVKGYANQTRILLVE
#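 ATP generated from ADP (0.1 mM) and PEP (0.5 mM) by 0.1 nM LmPK over 1 h at room temperature (pH 7.2 imidazole buffer) was detected by coupled luciferase luminescence. Values were normalized to uninhibited and no-enzyme wells.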
# RE007 growth inh: qHTS Assay for Inhibitors of the HIV-1 protein Vpr; S. pombe RE007 Vpr strain, BacTiter-Glo ATP luminescence, 24 h; Potency, µM (highest dose often 92.2 µM), inactives show at the top dose activity change, negative = less growth, usual class: inhibitors; hit rate 0.21% among 360,000; active = well fitted falling curve with a large enough effect; inconclusive = small, poorly fitted or top-dose-only effect; inactive = no such curve, though single readings can be large or run the other way; also: % is scaled to controls: 0 for no effect and ±100 for the full control effect; nearly all actives have a fitted effect of over 50% in size
#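 Fission yeast strain RE007, carrying one chromosomally integrated HIV-1 vpr copy, was seeded at OD 0.01 in PMG+AL medium with 23 nL pinned compound. After 24 h at 30 °C and 99% humidity, viability was read by BacTiter-Glo luminescence.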
# * marks the source's active call; other numbers are inactive results; ? = inconclusive; . = no result given; [ ] = dose if it differs, or a comment. Most compounds without a hit are left out; they make up all but 3.5% or so of the library. Unless noted, calls follow the shape of the dose curve; as a rule, active = well fitted curve in the direction sought with a large enough effect; inconclusive = small, poorly fitted or top-dose-only effect, or another doubt; inactive = no such curve, though single readings can be large; an effect the other way counts as inactive or inconclusive. Potency is read from the fitted curve at half-maximal effect.
SMILES,TbPYK inhibitor,Sm TGR block,FBPA Giardia inh,NS1 function inh,LmPK inhibitor,RE007 growth inh
COc1ccc(-n2nc3c(c2NC(=O)c2ccco2)CS(=O)(=O)C3)cc1,-4%,45µM*,-1%,-4%,0%,-3%
Cc1ccc(CCNC(=O)C2CCC(=O)N(Cc3ccccc3F)C2)o1 (stereo not drawn),-10%,45µM*,.,4%,4%,-2%
Cc1ccc(F)cc1-c1ccc(C(=O)N=C(N)N)o1,.,.,0%,.,.,.
COc1ccc(NC(=O)CC2Sc3ncnn3C2=O)cc1 (stereo not drawn),-22%,0.63µM*,?,-58%,5%,?
COc1ccc(CCNC(=O)c2cc(Nc3ccccc3)nc3ccccc23)cc1OC,5%,-14%,.,.,.,.
Cc1cc(NC(=O)c2cccn2-c2nnc(N3CCCCC3)s2)ccc1Br,-13%[15.4 µM],15%,.,.,.,.
O=S(=O)(c1ccccc1)N1N=C(c2ccc(Br)cc2)CC1c1ccco1 (stereo not drawn),?,56µM*,14%,-8%,-3%,-4%
CC(=O)N1CCc2cc(C(=O)CN3CCN(C(=O)c4ccco4)CC3)ccc21,-11%,14µM*,-29%,3%,6%,0%
CC1=[N+](C)c2c(ccc3cccnc23)C1(C)C,-1%,20%,2µM*,-3%,-6%,?
CCc1ccc(NC(=O)c2noc3c2CCCCC3)cc1,-6%,-7%,3%,-6%,-1%,18%
Cc1ccc(C(=O)OCn2ncc(Cl)c(Cl)c2=O)cc1,14%,4µM*,6%,-203%,6%,50µM*
CC(C)(C)NCC(O)COc1nsnc1N1CCOCC1 (stereo not drawn),.,.,-5%,-8%,.,.
CCCCN(CCCC)CCCNC(=O)c1ccc2nc(N3CCCCC3)sc2c1,-9%,28µM*,.,.,.,.
C=C(C)CSC1=C(C#N)C(c2ccccc2Cl)CC(=O)N1 (stereo not drawn),13µM*,4%,-11%,-3%,4%,0%
COCCNC(=O)c1nn(-c2ccc(C)cc2)c(=O)n(C)c1=O,-2%,3%,.,.,.,.
NC(=O)CSc1ncc2c(n1)-c1ccccc1N(Cc1ccccc1)S2(=O)=O,-2%,0%,.,.,.,.
O=c1c2sc3ccccc3c2n(Cc2cccc(F)c2)c(=O)n1Cc1ccccc1,-10%,-2%,.,.,.,.
CC(=O)c1ccc(Sc2nnnn2-c2ccccc2)c([N+](=O)[O-])c1,1%,35µM*,2%,-5%,1%,-19%
C=CCn1c(NS(=O)(=O)c2ccccc2)c(S(=O)(=O)c2ccc(C)cc2)c2nc3ccccc3nc21,-4%,?,0.14µM*,?,1%,-15%
COc1ccc(N(CC(=O)NCc2ccco2)S(C)(=O)=O)c(OC)c1,-18%,-18%,-2%,0%,-1%,2%
O=C(Cc1ccccc1)NCCc1c[nH]c2ccccc12,2%,-3%,5%,12%,2%,-4%
CSc1ncc(C(=O)NCc2ccc(Cl)cc2)c(C(F)(F)F)n1,-2%,2%,.,.,.,.
CCOc1ccc(C(=O)NCC(c2ccc3c(c2)OCO3)N2CCN(C)CC2)cc1 (stereo not drawn),-7%,12%,.,.,.,.
CS(=O)(=O)n1nc(OC(=O)c2cc(Br)ccc2Cl)cc1N,-12%,5µM*,9%,.,0%,2%
Cc1ccc(C(=O)CC(C(=O)O)n2cncn2)cc1 (stereo not drawn),-6%,-20%,-10%,8%,-1%,5%
CCC(=O)N1CCc2cc(S(=O)(=O)NC(C(=O)NCc3ccc(OC)cc3)C(C)C)ccc21 (stereo not drawn),2%,-2%,.,.,.,.
C[C@]12CCC(=O)C=C1CC[C@@H]1[C@H]2[C@@H](O)C[C@@]2(C)[C@H]1CC[C@]2(O)C(=O)CO,3%,.,.,.,.,.
Fc1ccc(-n2c(-c3ccco3)n[nH]c2=S)cc1,8.9µM*,12%,-17%,8%,?,12%

# Compound activity from PubChem BioAssay.
